Screens: PubChem BioAssay, National Center for Advancing Translational Sciences (NCATS)
RORg inh = qHTS for inhibitors of ROR gamma transcriptional activity; AID 2551, 2010; Potency, µM (series often up to 53.6 µM), for inactives: at the top dose activity change, negative = inhibition, most hits filed as inhibitors; Nuclear receptor ROR-gamma (Mus musculus), P51450; actives 5.4% (n = 310,000); Drosophila S2 Gal4-RORgamma UAS-luciferase reporter, 20 h; further: nearly all actives have a fitted effect of over 60% in size
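Luciferase reporter read in Schneider cells carrying Gal4-RORγ (mouse) and UAS-Photinus luciferase; cells given compound 1 h before 700 uM copper sulfate induction, then incubated 20 h at ambient temperature.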
DT40 TDP1 CPT = qHTS for Inhibitors of human tyrosyl-DNA phosphodiesterase 1 (TDP1): qHTS in cells in presence of CPT. chicken DT40 Tdp1-/-;hTDP1 cells + 20 nM CPT, ATP luminescence, 48 h. Potency, µM (top dose mostly 46.2 µM), for inactives: top-dose activity change, negative = growth inhibition, actives largely listed as inhibitors. actives 12% (n = 420,000); further: nearly all actives have a fitted effect of over 55% in size
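Chicken DT40 Tdp1-/- cells stably complemented with human TDP1 were seeded at 400 cells/well in medium containing 20 nM camptothecin, exposed to pin-transferred compounds, and grown at 37 °C for at least 48 hr. Viability was read as ATP luminescence.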
VP16 counter = VP16 counterscreen qHTS for inhibitors of ROR gamma transcriptional activity; Drosophila S2 Gal4-VP16 UAS-luciferase, luminescence, 20 h; Potency, µM (titrated, usually from 53.6 µM), inactives show at the top dose activity, negative = inhibition, actives largely listed as inhibitors; actives 3.5% (n = 310,000);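 further: Gal4-VP16 expression switched on by copper sulfate through the metallothionein promoter; nearly all actives have a fitted effect of over 50% in size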
TDP1 inh = qHTS Assay for Inhibitors of Tyrosyl-DNA Phosphodiesterase (TDP1); Tyrosyl-DNA phosphodiesterase 1 (Homo sapiens), Q9NUW8; recombinant TDP1, AlphaScreen DNA substrate cleavage; Potency, µM (top dose mostly 130 µM), for inactives: at the top dose activity change, negative = inhibition, actives largely listed as inhibitors; actives 0.28% (n = 350,000); further: nearly all actives have a fitted effect of over 40% in size
Target sequence (Q9NUW8 whole entry, looked up): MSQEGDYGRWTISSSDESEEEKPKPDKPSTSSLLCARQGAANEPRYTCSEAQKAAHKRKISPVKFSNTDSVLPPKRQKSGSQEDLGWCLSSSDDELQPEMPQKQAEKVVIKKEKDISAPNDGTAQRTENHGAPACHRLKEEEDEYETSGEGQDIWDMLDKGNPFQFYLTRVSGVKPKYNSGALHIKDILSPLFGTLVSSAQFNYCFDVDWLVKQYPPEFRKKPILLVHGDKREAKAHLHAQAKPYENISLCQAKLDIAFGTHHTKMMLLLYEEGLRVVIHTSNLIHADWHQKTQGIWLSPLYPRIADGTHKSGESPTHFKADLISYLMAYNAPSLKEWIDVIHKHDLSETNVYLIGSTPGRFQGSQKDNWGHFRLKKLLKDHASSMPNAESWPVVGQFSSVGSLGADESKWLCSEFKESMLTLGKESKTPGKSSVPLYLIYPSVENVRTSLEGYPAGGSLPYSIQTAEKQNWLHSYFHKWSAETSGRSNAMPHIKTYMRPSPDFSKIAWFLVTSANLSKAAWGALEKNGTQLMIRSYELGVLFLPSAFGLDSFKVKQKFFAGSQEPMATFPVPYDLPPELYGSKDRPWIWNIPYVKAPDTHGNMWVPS
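Steps: enzyme plus compound, 15 min RT; add biotin/phosphotyrosine-FITC oligonucleotide (15 nM final), react 5 min; add donor/acceptor beads (10 ug/ml final), 10 min; read AlphaScreen. Tdp1 at 1 nM final.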
TDP1 cell noCPT = qHTS for Inhibitors of human tyrosyl-DNA phosphodiesterase 1 (TDP1): qHTS in cells in absence of CPT; DT40 Tdp1-/- hTDP1 cells, no CPT, ATP luminescence, 48 h; Potency, µM (top dose mostly 46.2 µM), for inactives: at the highest dose activity change, negative = growth inhibition, actives largely listed as inhibitors; actives 15% (n = 420,000); AID 686978, 2013; further: nearly all actives have a fitted effect of over 55% in size
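A cellular qHTS used chicken DT40 cells lacking endogenous Tdp1 but carrying stably transfected human TDP1. Compounds were applied without camptothecin, and cell growth kinetics were judged by ATP-dependent luminescence after ≥48 hr.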
An asterisk follows results filed as active; [ ] = another dose, or the depositor's remark. Compounds with a hit are over-represented: about 19% of the library has one in this group of screens. The call rests on the fitted dose curve; in most records, active means well fitted curve in the direction sought with a large enough effect; inconclusive means small, poorly fitted or top-dose-only effect, or another doubt; inactive means no such curve, though single readings can be large; an effect the other way counts as inactive or inconclusive. On the % scale 0 is the no-effect control and ±100 the full control effect; potency means the concentration at half of the fitted maximal effect.

Results for COc1cccc(NC(=O)c2ccnc(N3CCC(C(=O)NCc4ccccc4OC)CC3)c2)c1 ?
RORg inh: 25.5%; DT40 TDP1 CPT: inconclusive; VP16 counter: 3.9%; TDP1 inh: 3.3%; TDP1 cell noCPT: -22.9%

Results for Cc1cc(N2CCN(C)CC2)nc2ccc(NC(=O)Nc3cccc(Cl)c3)cc12 ?
DT40 TDP1 CPT: 8.2µM*; TDP1 inh: 2.1%; TDP1 cell noCPT: 4.61µM*

How did Cc1cc(-c2nnc(-c3cccc(C(F)(F)F)c3)o2)no1 do in these assays?
RORg inh: 25.7%; DT40 TDP1 CPT: 16.1%; VP16 counter: inconclusive; TDP1 inh: 0.0%; TDP1 cell noCPT: -23.9%

What do the screens show for `COc1ccc(S(=O)(=O)N2CCCCCC2)cc1C(=O)Nc1cc(C)ccn1`?
DT40 TDP1 CPT: 20.6µM*; TDP1 inh: 1.6%; TDP1 cell noCPT: inconclusive

Results for O=C(CSc1n[nH]c(=O)n1CCc1ccccc1)NC1CCCC1 ?
DT40 TDP1 CPT: 11.1%; TDP1 cell noCPT: -1.1%

Results for COc1ccc(/C=C/C(=O)c2ccc(O)cc2O)cc1 ?
RORg inh: 0.0398µM*; DT40 TDP1 CPT: inconclusive; VP16 counter: inconclusive; TDP1 inh: 2.6%[56.1 µM]; TDP1 cell noCPT: inconclusive

Results for COc1cccc(CNC(=O)CSc2n[nH]c(-c3ccccc3Cl)n2)c1OC ?
DT40 TDP1 CPT: -27.8%; TDP1 inh: -2.7%; TDP1 cell noCPT: -23.0%

How did O=C(Nc1ccccc1Cl)C1CC(=O)n2c(nc3ccccc32)N1 (stereo not drawn) do in these assays?
RORg inh: 10.6%; VP16 counter: -3.8%; TDP1 inh: 0.6%

How did O=C1OC(c2ccccc2)(c2cc(Br)c(O)c(Br)c2)c2ccccc21 (stereo not drawn) do in these assays?
DT40 TDP1 CPT: -17.6%; TDP1 cell noCPT: inconclusive

What do the screens show for `CCc1nc2c(OCc3ccccc3C(=O)OC)cccn2c1N(C)C(=O)CC(C)C`?
DT40 TDP1 CPT: 16.4µM*; TDP1 cell noCPT: 13µM*

What do the screens show for `Cc1ccccc1Nc1nc(C#N)nc(NC2CCCC2)n1`?
TDP1 inh: -3.6%

What do the screens show for `COc1ccc(C2=CSC3=NCCN23)cc1Cl`?
RORg inh: -30.1%; DT40 TDP1 CPT: 6.4%; VP16 counter: 8.0%; TDP1 cell noCPT: inconclusive

What do the screens show for `O=C(NCc1ccco1)C(=O)NCC(c1ccco1)N1CCOCC1` (stereo not drawn)?
RORg inh: -17.4%; DT40 TDP1 CPT: -10.4%; VP16 counter: -3.2%; TDP1 inh: -1.2%; TDP1 cell noCPT: 25.2%

What do the screens show for `COC(=O)CCC(=O)NC(=S)Nc1c(C)cccc1C`?
RORg inh: inconclusive; DT40 TDP1 CPT: -0.3%; VP16 counter: inconclusive; TDP1 inh: -0.6%; TDP1 cell noCPT: inconclusive

What do the screens show for `CCn1c(C(=O)N2CCC(C(=O)NCCc3ccc(C)cc3)CC2)cc2sccc21`?
DT40 TDP1 CPT: 16.4µM*; TDP1 inh: 1.0%; TDP1 cell noCPT: 20.6µM*

Results for CC(C)C(=O)N1CCC1(C)C(=O)Nc1ccc2cn[nH]c2c1 (stereo not drawn) ?
DT40 TDP1 CPT: -9.3%; TDP1 cell noCPT: -2.5%

What do the screens show for `C/C(=N\O)c1ccn(S(=O)(=O)c2ccc(Cl)cc2)c1`?
RORg inh: -8.0%; DT40 TDP1 CPT: inconclusive; VP16 counter: -5.7%; TDP1 inh: 8.6%; TDP1 cell noCPT: 25.9µM*

What do the screens show for `CCC(=O)c1ccc2c(c1)N(CCCN1CCN(CCO)CC1)c1ccccc1S2`?
RORg inh: inconclusive; DT40 TDP1 CPT: 2.99µM*; VP16 counter: -28.0%; TDP1 cell noCPT: 4.73µM*

How did Cc1cc(C)c2sc(N(Cc3cccnc3)C(=O)CCS(=O)(=O)c3ccccc3)nc2c1 do in these assays?
DT40 TDP1 CPT: 4.11µM*; TDP1 inh: -5.2%; TDP1 cell noCPT: 2.91µM*

Results for C/C=C(/C)C(=O)O[C@@H]1c2c(ccc3ccc(=O)oc23)OC(C)(C)[C@@H]1OC(=O)/C(C)=C\C ?
RORg inh: inconclusive; DT40 TDP1 CPT: 16.4µM*; VP16 counter: inconclusive; TDP1 inh: -1.3%; TDP1 cell noCPT: 9.2µM*

How did Cc1ccc(C(=O)Nc2ccon2)cc1S(=O)(=O)N1CCOCC1 do in these assays?
RORg inh: 11.2µM*; DT40 TDP1 CPT: -14.5%; VP16 counter: inconclusive; TDP1 inh: 4.9%; TDP1 cell noCPT: -18.8%

Results for Cc1ccc(NC(=O)Cn2cnc3c2c(=O)n(C)c(=O)n3C)cc1C ?
DT40 TDP1 CPT: -16.2%; TDP1 inh: 0.0%; TDP1 cell noCPT: -23.5%

Results for Cc1ccc(S(=O)(=O)NCc2ccccc2)cc1C(=O)N(C)CC(=O)Nc1c(Cl)cccc1Cl ?
DT40 TDP1 CPT: 23.1µM*; TDP1 cell noCPT: inconclusive

How did Cc1ccc(NC(=O)CN(C)S(=O)(=O)c2ccc3[nH]c4c(c3c2)CCCC4)c(Cl)c1 do in these assays?
DT40 TDP1 CPT: inconclusive; TDP1 inh: 3.7%; TDP1 cell noCPT: 18.4µM*

Results for Cc1nc(-c2ccccc2)sc1C(=O)/C=C/c1ccc(Cl)cc1 ?
RORg inh: 6.7%; DT40 TDP1 CPT: 14.6µM*; VP16 counter: -4.3%; TDP1 inh: 4.3%; TDP1 cell noCPT: 23.1µM*

Results for CCOC(=O)c1c(C)[nH]c(CCC(=O)Nc2ccc(Cl)cc2C)c1C ?
DT40 TDP1 CPT: -41.1%; TDP1 inh: 2.7%; TDP1 cell noCPT: inconclusive

How did CC(=O)Nc1cccc(-c2ccnc3c2CC(C(=O)Nc2cccc(N(C)C)c2)O3)c1 (stereo not drawn) do in these assays?
DT40 TDP1 CPT: 13µM*; TDP1 cell noCPT: 10.3µM*

Results for CCOC(=O)c1c(N2C(=O)C3C4C=CC(O4)C3C2=O)sc2c1CCCC2 (stereo not drawn) ?
RORg inh: inconclusive; DT40 TDP1 CPT: 8.2µM*; VP16 counter: 17.8µM*; TDP1 inh: 7.1%; TDP1 cell noCPT: 16.4µM*

What do the screens show for `COc1ccccc1C1C=C(c2ccc(C(C)C)cc2)Nc2nnnn21` (stereo not drawn)?
DT40 TDP1 CPT: inconclusive; TDP1 inh: 3.8%; TDP1 cell noCPT: inconclusive

What do the screens show for `CCCCCCCCSC1=CC(=O)C(OC)=C(OC)C1=O`?
DT40 TDP1 CPT: 1.16µM*; TDP1 cell noCPT: 1.03µM*
